Data from PubChem BioAssay AID651657 (Broad Institute, 2012).
Entries with a potency or affinity are not part of this list. Calls of active or inactive are those of the source.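 How the source made its calls: active means signal falls, with fitted half-maximal concentration at most twice the top valid dose tested; inconclusive means flat curve with partial signal loss, or poor curve fit; inactive means the rest, including signal rising instead.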

Each molecule was assayed against DNA repair and recombination protein RAD54-like (Homo sapiens) (UniProt Q92698) (assay: RAD54 Holliday junction migration blockers – biochemical, fluorescence, cherry-picked samples, dose series, confirmation (AID 651657)). Settings: RAD54 branch migration, FAM/BHQ fluorescence, 60 min; series mostly up to 50 µM.
Chain of DNA repair and recombination protein RAD54-like (Homo sapiens) (Q92698 whole entry, looked up): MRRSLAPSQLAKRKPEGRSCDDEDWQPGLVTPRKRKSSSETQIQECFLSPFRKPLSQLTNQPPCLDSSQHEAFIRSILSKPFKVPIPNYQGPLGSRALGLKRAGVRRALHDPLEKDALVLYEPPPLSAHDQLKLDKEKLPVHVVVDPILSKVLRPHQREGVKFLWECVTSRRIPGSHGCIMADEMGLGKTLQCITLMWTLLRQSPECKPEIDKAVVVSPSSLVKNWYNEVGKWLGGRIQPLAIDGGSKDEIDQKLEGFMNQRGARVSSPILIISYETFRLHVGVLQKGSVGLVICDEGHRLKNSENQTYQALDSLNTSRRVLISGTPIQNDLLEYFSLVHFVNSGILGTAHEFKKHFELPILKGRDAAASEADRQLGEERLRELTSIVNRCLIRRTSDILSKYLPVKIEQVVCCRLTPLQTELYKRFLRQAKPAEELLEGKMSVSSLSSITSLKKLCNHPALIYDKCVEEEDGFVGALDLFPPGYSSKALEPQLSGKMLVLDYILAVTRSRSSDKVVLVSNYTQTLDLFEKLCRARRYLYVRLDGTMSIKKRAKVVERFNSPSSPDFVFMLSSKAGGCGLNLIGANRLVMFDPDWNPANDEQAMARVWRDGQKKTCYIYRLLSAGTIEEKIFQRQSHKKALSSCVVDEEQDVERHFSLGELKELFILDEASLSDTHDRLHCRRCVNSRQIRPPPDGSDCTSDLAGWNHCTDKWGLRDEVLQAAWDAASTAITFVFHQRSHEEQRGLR

outcome, inactive:
Cc1ccc(C)c(N2CCN(C(=S)Nc3ccc4nc(N5CCN(C)CC5)cc(C)c4c3)CC2)c1, CCOC(=O)c1[nH]c2cc3c(cc2c1CCCN1C(=O)c2ccccc2C1=O)OCCO3, CCN(CC)S(=O)(=O)c1ccc(Cl)c(C(=O)Nc2nnc(C)s2)c1, COc1ccccc1NC(=O)CNC(=O)c1ccccc1, CN1CCN(CC(=O)Nc2nc(-c3c[nH]c4ccccc34)cs2)CC1, CCN1CCN(c2cc(C)c3cc(NC(=S)N4CC(C)CC(C)C4)ccc3n2)CC1 (stereo not drawn), Cn1nc(-c2ccccc2)cc1NS(=O)(=O)c1ccc(C#N)cc1, COc1ccccc1CNC(=O)c1cccs1, O=C1C(c2ccc(F)cc2)N(C2CCCCC2)C(=O)CN1C1CCCC1 (stereo not drawn), CCN1CCN(c2cc(C)c3cc(NC(=S)N4CCC5(CC4)OCCO5)ccc3n2)CC1, O=C(Nc1ccc2c(c1)OCO2)c1cc(-c2ccncc2)nc2ccccc12, COC(=O)Nc1nnc(COc2ccccc2)s1, COc1ccccc1NC(=O)Cn1nnc2sc3c(c2c1=O)CC(C)(C)OC3, Cc1ccc(S(=O)(=O)NCCCNS(=O)(=O)c2ccccc2[N+](=O)[O-])cc1, COC(=O)C1=C(C)Nc2nc3ccccc3n2C1c1ccccc1F (stereo not drawn), Cc1c(Cl)ccc(S(=O)(=O)NCCCn2ccnc2)c1Cl, CCOC(=O)C1C(=O)NC(N2CCN(c3ccccc3)CC2)=NC1c1ccco1 (stereo not drawn), CC(C)CSc1ncc(-c2cccc(C(F)(F)F)c2)cn1, COCCCNCCC(CCC(C)C)c1ccc2c(c1)OCO2 (stereo not drawn), CN(C)CCCN(C(=O)CCOc1ccccc1)c1nc2ccc(F)cc2s1, Cc1nc2oc3c(=O)[nH]cnc3c2c2c1COC(C)(C)C2, O=S(=O)(c1ccc(-c2nnc(SCc3ccccc3)o2)cc1)N1CCCC1, CCC(=O)N(Cc1cc2cc(OC)ccc2[nH]c1=O)c1cc(C)ccc1C
